Most compounds without a hit are left out; they make up all but 1.6% or so of the library.
KCNQ2 block: KCNQ2 (rat) channel inhibition; actives 1.1% (n = 310,000); O88943; CHO-K1 KCNQ2, FluxOR thallium flux, 20 min; hits give low values; AID 2156; B-score at 10 µM;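 active = fluorescence ratio B-score at most minus 3 library SDs, with starting brightness B-score within 2 library SDs, cut at about -5.5 in these data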
Target sequence (O88943 whole entry, looked up): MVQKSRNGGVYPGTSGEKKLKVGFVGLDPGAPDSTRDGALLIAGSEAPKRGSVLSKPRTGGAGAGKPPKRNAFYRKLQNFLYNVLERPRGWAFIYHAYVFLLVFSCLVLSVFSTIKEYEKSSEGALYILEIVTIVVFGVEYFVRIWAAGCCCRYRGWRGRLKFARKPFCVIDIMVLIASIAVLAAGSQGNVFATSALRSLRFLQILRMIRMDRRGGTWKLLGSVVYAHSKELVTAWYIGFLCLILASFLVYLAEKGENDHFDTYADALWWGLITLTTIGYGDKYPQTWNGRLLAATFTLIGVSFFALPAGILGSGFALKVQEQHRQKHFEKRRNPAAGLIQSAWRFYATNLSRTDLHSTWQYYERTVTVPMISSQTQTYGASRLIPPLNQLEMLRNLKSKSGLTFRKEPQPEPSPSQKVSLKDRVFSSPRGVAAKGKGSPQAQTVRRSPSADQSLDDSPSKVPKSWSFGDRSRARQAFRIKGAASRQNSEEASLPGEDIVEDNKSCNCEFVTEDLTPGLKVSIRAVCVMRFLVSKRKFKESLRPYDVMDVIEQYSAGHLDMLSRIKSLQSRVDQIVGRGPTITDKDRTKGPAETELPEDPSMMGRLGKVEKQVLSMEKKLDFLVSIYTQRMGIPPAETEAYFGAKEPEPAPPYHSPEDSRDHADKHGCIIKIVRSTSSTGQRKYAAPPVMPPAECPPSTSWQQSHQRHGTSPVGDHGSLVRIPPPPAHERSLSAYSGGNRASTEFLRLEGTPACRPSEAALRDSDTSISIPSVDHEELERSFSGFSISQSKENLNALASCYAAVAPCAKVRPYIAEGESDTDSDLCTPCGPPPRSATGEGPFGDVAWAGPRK
KCNQ2 enhance: KCNQ2 (rat) channel potentiation | O88943 | CHO-K1 KCNQ2, FluxOR thallium flux fluorescence; hits give high values | B-score at 10 µM | actives 0.54% (n = 310,000);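 active = fluorescence ratio B-score at least 3 SD of library B-scores, with initial fluorescence B-score within 3 of them, cut at about 5.3 in these data; same plate scores as AID 2156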;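 note: B-score of peak minus minimum over baseline fluorescence ratio after K+ and Tl+ stimulus; positive B-score means potentiation of KCNQ2 with more thallium influx and brighter signal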
KCNQ2 block conf: rat KCNQ2 channel inhibition, confirmatory screen; shares compounds with KCNQ2 block; AID 493025; actives 57% (n = 1,000); activity change, negative = inhibition, % at 10 µM; KCNQ2-expressing cells, thallium flux; hits give low values;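 note: 0% = vehicle wells and values are ratio percent relative to vehicle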
KCNQ1 spec: KCNQ2 inhibitor that also affects human KCNQ1 channel | activity change, negative = inhibition, % at 10 µM | shares compounds with KCNQ2 block | actives 15% (n = 1,000) | KCNQ1-expressing cells, FluxOR thallium flux fluorescence; hits give low values;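 active = activity change at least 3 SD of negative controls below their mean in both duplicate wells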;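 note: CHO cells stably transfected with KCNQ1 and depolarized by potassium stimulus; peak minus minimum fluorescence over baseline after thallium addition; 0% = vehicle negative control and -100% = blank without thallium stimulus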
CHO parental ctr: activity in parental CHO cells lacking KCNQ2. AID 493029. shares compounds with KCNQ2 block. thallium flux counter-screen; hits give low values. activity change, % at 10 µM. actives 14% (n = 1,000);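 note: 0% = vehicle negative controls with stimulus buffer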
KCNQ2 patch conf: rat KCNQ2 inhibition confirmed by electrophysiology; actives 49% (n = 550); calls only at 10 µM; shares compounds with KCNQ2 block; AID 588531; KCNQ2-expressing cells, automated patch clamp current
Numbers without * were called inactive; i = inactive; x = not tested or not shown; + = active, no number. Unless noted, the rule behind the calls is not given here.

SMILES | KCNQ2 block | KCNQ2 enhance | KCNQ2 block conf | KCNQ1 spec | CHO parental ctr | others
Cc1ccc(CN2CCN(/N=C/c3ccc(C(F)(F)F)cc3)CC2)c(C)c1 | i | x | x | x | x
Cc1ccc2c(c1)c1c3n2CCCNC3CCC1 (stereo not drawn) | i | x | x | x | x
COc1ccccc1N1CCN(C(=O)c2oc3cc(C)cc(C)c3c2C)CC1 | -8.2* | -8.2 | i | i | i
CCc1nc(C)cn1S(=O)(=O)c1ccc(Cl)c(Cl)c1Cl | i | x | x | x | x
Cn1c2ccccc2c2c(C(=O)NCc3ccco3)cn(C3CCCCC3)c(=O)c21 | -9.8* | -9.8 | -26%* | i | i | KCNQ2 patch conf=+
COc1cccc(NC(=O)Nc2ccc(C(C)(C)C)cc2)c1 | -8.7* | -8.7 | i | i | i
COc1cc(OC)cc(C(=O)Nn2cc(C(=O)Nc3ccccc3F)c3ccccc3c2=O)c1 | -7.1* | -7.1 | i | i | i
O=C(/C=C/c1ccc(F)cc1)NCCc1ccc2c(c1)OCCO2 | i | x | x | x | x
O=C(CCSc1nc(-c2ccco2)cc(C(F)(F)F)n1)N1CCN(c2ccccn2)CC1 | i | x | x | x | x
O=C(O)c1ccccc1C(=O)N(Cc1ccccc1)Cc1ccccc1 | i | x | x | x | x
CCOC(=O)C1=NN(c2ccccc2)C2=NC(C)=C(C(=O)OC)C(c3cccs3)N12 (stereo not drawn) | i | x | x | x | x
O=C(COc1ccc(Br)cc1)NCCNC(=O)c1ccccn1 | i | 0.46 | x | x | x
COc1ccc(CCN(C)C(=O)c2cc(-c3ccccc3)nc3ccc(C)cc23)cc1OC | -7.1* | -7.1 | -34%* | -34%* | -26%* | KCNQ2 patch conf=+
CCC1(c2ccc(Cl)cc2)NC(=O)N(Cc2ccc(C(=O)OC)cc2)C1=O (stereo not drawn) | i | x | x | x | x
COCCN(C(=O)c1ccccc1)c1nc(-c2ccc(OC)cc2)cs1 | i | x | x | x | x
COc1cc2[nH]c(C(=O)NCCc3ccccc3)cc2c(OC)c1OC | i | 0.23 | x | x | x
Cc1ccc(-c2ocnc2C(=O)Nc2ccccc2C(=O)N2CCCC2)cc1 | i | 0.17 | x | x | x
Cc1cc(F)ccc1S(=O)(=O)Nc1ccccc1C(=O)Nc1ccccc1N1CCOCC1 | i | x | x | x | x
Cc1noc(C)c1COc1cccc(C(=O)NCCc2c[nH]c3ccccc23)c1 | i | 0.11 | x | x | x
Cc1ccc(OC(=O)C(C)c2cccc(C(=O)c3ccccc3)c2)cc1 (stereo not drawn) | i | x | x | x | x
CCCCn1c(=N)n(CC(O)COc2ccccc2)c2ccccc21 (stereo not drawn) | i | 1 | x | x | x
Cc1c(NC(=O)C(C)n2cc([N+](=O)[O-])cn2)c(=O)n(-c2ccccc2)n1C (stereo not drawn) | i | x | x | x | x
CCOC(=O)c1oc2ccccc2c1NC(=O)c1ccc(Cl)s1 | -7.6* | -7.6 | x | x | x
CCC1CCCCN1Cc1ccc(N)cc1 (stereo not drawn) | i | x | x | x | x
COc1cc(C)ccc1OCCOCCN(C)Cc1ccccc1 | i | 0.85 | x | x | x
SMILES | KCNQ2 block | KCNQ2 enhance | KCNQ2 block conf | KCNQ1 spec | CHO parental ctr | others
CSCCC(NC(=O)c1ccco1)c1nc2ccccc2[nH]1 (stereo not drawn) | i | 0.26 | x | x | x
CCOC(=O)c1c(NC(=S)Nc2ccc(OC)cc2)sc2c1CCC2 | i | x | x | x | x
COc1cc(C2C(C#N)=C(N)OC3=C2C(=O)CCC3)cc2c1OCO2 (stereo not drawn) | i | x | x | x | x
CCCS(=O)(=O)N1CCCC(C(=O)NCC(OC)OC)C1 (stereo not drawn) | i | x | x | x | x
CCOC(=O)c1cn2nc(-c3ccc(OC)cc3)cc2nc1C1CCN(C(=O)OC(C)(C)C)CC1 | -8.6* | -8.6 | i | i | i
O=C(CSc1ncn[nH]1)N1c2ccccc2Sc2ccccc21 | i | 0.42 | x | x | x
Cc1ccc(-c2cc(C(=O)Nc3cccnc3)c3ccccc3n2)o1 | -8.1* | -8.1 | i | i | i
Cc1c(NC(=O)C(C)N2C(=O)NC3(CCC(C)CC3)C2=O)c(=O)n(-c2ccccc2)n1C (stereo not drawn) | i | 0.52 | x | x | x
Cc1ccc2c(CN3CCCCC3C)cc(=O)oc2c1 (stereo not drawn) | i | 0.02 | x | x | x
COc1ccc(NC(=S)N(Cc2ccccn2)Cc2ccccc2Cl)cc1 | -7.9* | -7.9 | i | i | i
N#CC(C(=O)NCCc1ccccc1)c1nc2ccccc2nc1N1CCCCC1 (stereo not drawn) | i | x | x | x | x
O=C1c2cccc3c([N+](=O)[O-])ccc(c23)C(=O)N1c1ccccn1 | i | x | x | x | x
CC(=O)NS(=O)(=O)c1ccc(NC(=O)c2ccc3c(c2)OCO3)cc1 | i | x | x | x | x
Cc1c(C)n(C(=O)CSc2nc3ccccc3[nH]2)c2ccccc12 | -11* | -11 | -30%* | i | i | KCNQ2 patch conf=i
COc1cccc(-c2nc(NCCN3CCOCC3)c3ccccc3n2)c1O | i | x | x | x | x
COc1ccccc1NC(=O)c1cc(-c2ccc(C)o2)nc2ccccc12 | -8.1* | -8.1 | -34%* | i | i | KCNQ2 patch conf=+
O=C(/C=C/c1ccc(Cl)cc1)N(Cc1ccccc1)c1ccccn1 | -8.3* | -8.3 | -31%* | i | i | KCNQ2 patch conf=+
COc1cc(-c2nc3ccc(C)cn3c2NCc2ccccc2)ccc1SC1CCCCC1 | i | x | x | x | x
COc1ccc(-c2cc(C(=O)Nc3ccccc3O)c3ccccc3n2)cc1OC | -6.9* | -6.9 | i | i | i
N#Cc1nc(COc2ccc(F)cc2)oc1N1CCN(Cc2ccccc2)CC1 | -7* | -7 | -16%* | i | i | KCNQ2 patch conf=+
Cc1ccc(OCc2nnc(SCC(=O)Nc3cccc4ccccc34)n2-c2ccccc2)cc1 | -8.5* | -8.5 | i | i | i
Cn1nc(Cc2n[nH]c(=S)n2C)c2ccccc2c1=O | i | x | x | x | x
Cc1cccc(N)c1-c1c(C)cccc1N | i | x | x | x | x
CSCCC(NC(=O)c1cccc(S(=O)(=O)N2CCOCC2)c1)C(=O)Nc1cccc(C)c1 (stereo not drawn) | i | 1.6 | x | x | x
Cc1ccccc1-n1c(C)nnc1SCC(=O)NC1CCCc2ccccc21 (stereo not drawn) | -7.7* | -7.7 | i | i | i
SMILES | KCNQ2 block | KCNQ2 enhance | KCNQ2 block conf | KCNQ1 spec | CHO parental ctr | others
OC(CNC1CCCCC1)COCCOc1ccc(Br)cc1 (stereo not drawn) | i | 0.97 | x | x | x
Cc1nc(Sc2ccc(Br)cc2)c(C#N)c(C)c1[N+](=O)[O-] | -7.7* | -7.7 | -20%* | i | i | KCNQ2 patch conf=i
CCOC(=O)c1cc2c(=O)n3ccccc3nc2n(CCCOC)c1=NC(=O)C(C)(C)C | i | 1.1 | x | x | x
O=S(=O)(NCCN1CCOCC1)c1ccc(-c2ccc(S(=O)(=O)NCCN3CCOCC3)cc2)cc1 | i | x | x | x | x
COc1ccc(/C=N/NC(=O)c2cccnc2)cc1 | i | x | x | x | x
Cc1ccccc1CC1(CO)CCCN(C(=O)c2cccc(Cl)c2)C1 (stereo not drawn) | -6.8* | -6.8 | -27%* | i | i | KCNQ2 patch conf=i

Bioassay records (PubChem BioAssay)
